NPR1 activator: GC-A (human) enzyme activation; 0.14% of 370,000 active; HEK293 GC-A cells, cGMP TR-FRET, EC30 ANP; 0% at EC30 ANP, 100% saturating ANP; activation, % at 10 µM; in the data active means activation above about 40%
NPR2 activator: GC-B (human) receptor activation. P20594. HEK293-GC-B cells, CNP EC30, cGMP TR-FRET; 0% at EC30 CNP, 100% saturating CNP. activation, % at 10 µM. 0.11% of 370,000 active. AID 1920062;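 active means activation at 10 µM reaching about 35% in either raw or pattern-adjusted values, limit read from the data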
ADAM10 inh: ADAM10 inhibition, QFRET primary screen; 0.62% of 370,000 active; recombinant ADAM10, EDANS/DABCYL FRET peptide cleavage, 3 h; AID 720582; inhibition, % at 7 µM; O14672;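 active means inhibition above a per-campaign cutoff equal to the mean of compounds falling between control-based bounds plus 3 SD, cut at about 20% in these data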
Target sequence (O14672 214-748 limits assumed): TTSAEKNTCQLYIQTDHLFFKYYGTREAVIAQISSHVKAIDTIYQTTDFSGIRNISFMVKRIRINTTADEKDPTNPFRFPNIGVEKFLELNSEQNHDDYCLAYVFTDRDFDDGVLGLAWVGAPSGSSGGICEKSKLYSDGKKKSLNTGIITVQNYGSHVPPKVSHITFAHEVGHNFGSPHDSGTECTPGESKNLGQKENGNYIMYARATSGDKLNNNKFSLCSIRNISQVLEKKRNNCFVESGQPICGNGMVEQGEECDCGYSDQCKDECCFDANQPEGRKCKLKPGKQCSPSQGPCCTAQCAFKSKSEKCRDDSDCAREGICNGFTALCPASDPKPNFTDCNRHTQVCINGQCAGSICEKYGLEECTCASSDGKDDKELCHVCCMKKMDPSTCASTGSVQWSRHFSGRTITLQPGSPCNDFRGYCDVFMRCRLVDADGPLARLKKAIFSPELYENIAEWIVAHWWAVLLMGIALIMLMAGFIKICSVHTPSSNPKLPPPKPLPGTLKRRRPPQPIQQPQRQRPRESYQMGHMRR
ADAM17 inh: inhibitors of human ADAM17. P78536. recombinant ADAM17, EDANS/DABCYL FRET peptide cleavage. inhibition, % at 6.95 µM. 0.83% of 370,000 active. AID 720648;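 active means inhibition above the mean of compounds lying between control limits plus 3 SD, set per campaign, cut at about 8.5% in these data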
ADAM10 confirm: human ADAM10 inhibition, confirmation; shares compounds with ADAM10 inh; ADAM10 QFRET peptide cleavage, EDANS fluorescence; 1% of 2,100 active; inhibition, % at 6.95 µM;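 active means inhibition above about 20% chosen separately for each screening run, limit read from the data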
ADAM17 ctr: ADAM17 inhibition, counter-screen for ADAM10 exosite hits | inhibition, % at 6.95 µM | AID 743214 | 0.5% of 2,100 active | shares compounds with ADAM10 inh | ADAM17 QFRET peptide cleavage, EDANS fluorescence;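 active means mean triplicate inhibition above the solvent-only control wells' mean plus 3 SD, cut at about 12% in these data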
ADAM10 ctr: counter-screen for ADAM17 exosite inhibitors: inhibitors of human ADAM10. 47% of 2,900 active. shares compounds with ADAM17 inh. recombinant ADAM10, EDANS/DABCYL FRET peptide cleavage, 3 h. inhibition, % at 6.95 µM;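 active means mean inhibition over the triplicate runs exceeds the activity threshold set in the earlier primary screen, cut at about 20% in these data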
ADAM17 confirm: confirmation of inhibitors of human ADAM17 | 65% of 2,900 active | recombinant ADAM17, EDANS/DABCYL QFRET peptide cleavage | shares compounds with ADAM17 inh | inhibition, % at 6.95 µM;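 active means mean inhibition across replicates above the hit cutoff set in the primary screen, cut at about 8.5% in these data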
Large screens that a line does not name were inactive (follow-up assays come after a bar, where shown); ! = not active in a repeat. A selection: hits, their analogues and other compounds. The true share with any hit is near 1.3%.

Cn1nc(C(=O)Nc2ccccc2)c2c1-c1ccccc1S(=O)(=O)C2	none
O=C(Nc1nc(-c2ccc(S(=O)(=O)N3CCOCC3)cc2)cs1)c1ccccc1	ADAM10 inh 21.0!, ADAM17 inh 10.8! | ADAM10 confirm inactive | ADAM17 ctr inactive | ADAM10 ctr inactive | ADAM17 confirm inactive
C[C@H](NC(=O)c1nc[nH]c1C(=O)N[C@@H](Cc1ccccc1)C(=O)OC(C)(C)C)C(=O)OCc1ccccc1	ADAM10 inh 25, ADAM17 inh 10 | ADAM10 confirm inactive | ADAM17 ctr inactive | ADAM10 ctr 38 | ADAM17 confirm 25
CCCCC[C@H](C)N1C[C@@H](COCc2ccccc2)Oc2cc(N3CCC[C@H]3C(N)=O)ccc2S1(=O)=O	ADAM10 inh 22, ADAM17 inh 11 | ADAM10 confirm inactive | ADAM17 ctr inactive | ADAM10 ctr 39 | ADAM17 confirm 23
O=S(=O)(CCc1ccccc1)CS(=O)(=O)CCc1ccccc1	none
COc1ccc2c(C(=O)NCc3ccc4c(c3)OCO4)c(-c3ccc(S(C)(=O)=O)cc3)sc2c1	none
OC(CON=C1c2ccccc2-c2ccccc21)CN1CCNCC1 (centres undefined)	none
NC(=O)[C@H]1CC2(CC(c3cccc(NC(=O)CC(c4ccccc4)c4ccccc4)c3)=NO2)CN1C(=O)CC(c1ccccc1)c1ccccc1 (some centres undefined)	ADAM10 inh 31.1, ADAM17 inh 16.3 | ADAM10 confirm inactive | ADAM17 ctr inactive | ADAM10 ctr 33.0 | ADAM17 confirm 18.6
Cc1ccc(NC(=O)c2nc[nH]c2C(=O)N[C@H](C)c2ccccc2)cc1	ADAM10 inh 20, ADAM17 inh 13 | ADAM10 confirm inactive | ADAM17 ctr inactive | ADAM10 ctr 20 | ADAM17 confirm 11
Cn1c(=O)c2cc(NC(=O)OCCF)ccc2n1Cc1cccc(C(F)(F)F)c1	none
CCCCC[C@@H](C)N1C[C@H](COCc2ccccc2)Oc2cc(N3CC[C@@H](O)C3)ccc2S1(=O)=O	ADAM10 inh 22, ADAM17 inh 9.9 | ADAM10 confirm inactive | ADAM17 ctr inactive | ADAM10 ctr 40 | ADAM17 confirm 24
O=C(CNc1cccc(S(=O)(=O)N2CCCC2)c1)Nc1ccc(C(F)(F)F)cc1	none
COc1ccc(CCN2C(=O)c3[nH]nc(-c4ccccc4O)c3C2c2cccc(O)c2)cc1OC (centres undefined)	ADAM10 inh 29.5, ADAM17 inh 9.1 | ADAM10 confirm inactive | ADAM17 ctr inactive | ADAM10 ctr 33.3 | ADAM17 confirm 14.3
COc1ccc(C2(c3ccc(OC)cc3)NC(=O)N(CC(=O)Nc3cc(C)ccc3OC)C2=O)cc1	ADAM10 inh 22, ADAM17 inh 9.3 | ADAM10 confirm inactive | ADAM17 ctr inactive | ADAM10 ctr 33 | ADAM17 confirm 16
C[C@H](NC(=O)c1nc[nH]c1C(=O)N[C@@H](Cc1ccccc1)C(=O)OC(C)(C)C)c1ccccc1	ADAM10 inh 37, ADAM17 inh 18 | ADAM10 confirm inactive | ADAM17 ctr inactive | ADAM10 ctr 55 | ADAM17 confirm 28
CCCCC[C@H](C)N1C[C@H](COCc2ccccc2)Oc2cc(N3CCC[C@H]3CO)ccc2S1(=O)=O	none
O=C(N/C(=C/c1ccc(Cl)cc1)C(=O)N1CCCC1)c1ccccc1	none
Cc1c(N=C2C=C(Br)C(=O)C(Br)=C2)c(=O)n(-c2ccccc2)n1C	none
Cc1ccccc1NC(=O)OC1CCC12CCC(c1ccccc1)CC2 (centres undefined)	none
Cc1c(NC(=O)Nc2ccc(C(C)(C)C)cc2)c(=O)n(-c2ccccc2)n1C	none
Cc1cc(C)c(O)c(-c2n[nH]c3c2C(c2cccc(O)c2)N(Cc2ccco2)C3=O)c1 (centres undefined)	ADAM10 inh 36.7, ADAM17 inh 20.6 | ADAM10 confirm inactive | ADAM17 ctr inactive | ADAM10 ctr 47.6 | ADAM17 confirm 23.0
CCOc1ccc(NC(=O)c2cn(-c3ccc(OCC)cc3)c(=O)c3cc(OC)c(OC)cc23)cc1	none
CC(=O)Nc1ccc(/C=C/COC(C)=O)cc1C	none
COC(=O)[C@@]1(Cc2ccc(F)cc2)[C@H]2c3cc(C(=O)N(C)C)n(CCc4c[nH]c5ccc(O)cc45)c3C[C@H]2CN1C(=O)c1ccccc1	none
O=C(OCc1csc(Nc2ccccc2)n1)c1ccc(Cl)cc1	ADAM10 inh 23.5, ADAM17 inh 12.1 | ADAM10 confirm inactive | ADAM17 ctr inactive | ADAM10 ctr 44.9 | ADAM17 confirm 18.4
O=C(CN1C(=O)NC2(CCCC2)C1=O)OCc1ccc(Cl)c(Cl)c1	none
COc1ccc(NC(=O)COC(=O)c2c3c(nc4ccccc24)CCCC3)cc1Cl	ADAM10 inh 23.5, ADAM17 inh 11.9 | ADAM10 confirm inactive | ADAM17 ctr inactive | ADAM10 ctr 30.3 | ADAM17 confirm 18.7
CC(C)C(NS(=O)(=O)c1c(Cl)cccc1Cl)C(=O)OCC(=O)c1c[nH]c2ccccc12 (centres undefined)	ADAM10 inh 28.1, ADAM17 inh 14.9 | ADAM10 confirm inactive | ADAM17 ctr inactive | ADAM10 ctr inactive | ADAM17 confirm 13.7
COc1ccc(Cl)cc1-c1cc(C(=O)NCc2ccc(C(F)(F)F)cc2)[nH]n1	none
CCC(=O)NC(c1ccc([N+](=O)[O-])cc1)c1c(O)ccc2ccccc12 (centres undefined)	none
CCCCC(=O)NC(c1ccc([N+](=O)[O-])cc1)c1c(O)ccc2ccccc12 (centres undefined)	ADAM10 inh 28, ADAM17 inh 11 | ADAM10 confirm inactive | ADAM17 ctr inactive | ADAM10 ctr 36 | ADAM17 confirm 19
NC(=O)[C@H]1CC2(CC(c3cccc(NC(=O)COc4ccc(Cl)cc4)c3)=NO2)CN1C(=O)C(c1ccccc1)c1ccccc1 (some centres undefined)	ADAM10 inh 30.6, ADAM17 inh 11.5 | ADAM10 confirm inactive | ADAM17 ctr inactive | ADAM10 ctr 30.3 | ADAM17 confirm 14.5

Screening results deposited in PubChem BioAssay by several laboratories.
